AC50 and outcome data for one compound are collected here from PubChem BioAssay (EPA / NIEHS).

Test [1] is described as follows: CCTE_Shafer_MEA_dev_firing_rate_mean: CCTE's Neural Network Formation Assay for Mean Firing Rate, Shafer Lab (AID 2284031).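 Also: curve fitted for loss of firing so AC50 reflects decreased mean firing rate.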 An outline of the steps:
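Primary rat cortical neurons on 48-well MEA plates, exposed from plating day 0 with dosing renewed on DIV 5 and 9. Mean well firing rate over active electrodes, recorded days 5, 7, 9, 12, summarised as trapezoidal AUC.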

The nature of test [2]: CCTE_Shafer_MEA_dev_per_burst_spike_percent: CCTE's Neural Network Formation Assay for Percent of Spikes in a Burst, Shafer Lab (AID 2284032).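 Also: fitted as a decrease in burst spike percentage below DMSO baseline.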 An outline of the steps: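 Rat primary cortical neurons on 16-electrode MEA wells, dosed from plating day 0 for 12 days with renewal on DIV 5 and 9; spikes-in-bursts percentage averaged over bursting electrodes, collapsed as AUC across days 5, 7, 9, 12; loss direction versus DMSO.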

The nature of test [3]: CCTE_Shafer_MEA_dev_active_electrodes_number: CCTE's Neural Network Formation Assay for Number of Active Electrodes, Shafer Lab (AID 2284040; active = hit-call score of the fitted dose curve at least 0.9, where 1 is the maximum;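 also: potency for loss of active electrodes versus DMSO so lower counts are hits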). In outline:
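Primary rat cortical neurons on 16-electrode MEA wells, exposed from day 0 through day 12 with compound renewed at DIV 5 and 9 feeds. Active electrodes (mean firing ≥5 spikes/min) counted at DIV 5, 7, 9, 12; trapezoidal AUC across days, loss-of-signal versus DMSO.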

Test [4] can be described thus: CCTE_Shafer_MEA_dev_burst_duration_mean: CCTE's Neural Network Formation Assay for Mean Burst Duration, Shafer Lab (AID 2284045). In outline: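 Read-out: average first-to-last-spike interval within single-electrode bursts, averaged over bursting electrodes per well, then summarised as area under the curve across days 5, 7, 9 and 12. Developing rat cortical networks were exposed from day 0.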

The nature of test [5]: CCTE_Shafer_MEA_dev_interburst_interval_mean: CCTE's Neural Network Formation Assay for Mean Interburst Interval, Shafer Lab (AID 2284046).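 Also: well-mean interburst interval of bursting electrodes as AUC over four recording days; curve fitted for decrease in interburst interval relative to DMSO.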 In outline:
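Primary rat cortical neurons on PEI-coated 48-well MEA plates (laminin added with cells at plating) (16 electrodes/well), exposed from plating day 0 with renewal at DIV 5 and 9. Mean inter-burst interval averaged over bursting electrodes, AUC across days 5, 7, 9, 12; DMSO baseline.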

Test [6] in a line: CCTE_Shafer_MEA_dev_network_spike_number: CCTE's Neural Network Formation Assay for Number of Network Spikes, Shafer Lab (AID 2284048).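 Also: synchronized bursts across electrodes counted on days 5 7 9 12 and integrated as AUC.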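 As to AC50: fit as a loss of signal meaning fewer network spikes than DMSO.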 An outline of the steps: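 Developing networks of primary rat cortical neurons are treated over 12 days starting at plating, with media and compound fully replaced on DIV 5 and 9. Network spike counts from four recording days are integrated as trapezoidal AUC.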

The nature of test [7]: CCTE_Shafer_MEA_dev_network_spike_peak: CCTE's Neural Network Formation Assay for Mean Number of Electrodes in Network Spike, Shafer Lab (AID 2284049).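 Also: fitted for loss of signal meaning fewer electrodes in network spikes than DMSO.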 In outline:
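Rat cortical primary culture, 1.5 x 10^5 cells/well, 48-well MEA (16 electrodes/well). Dosing day 0 through DIV 12, full media/compound exchange DIV 5, 9. AxIS adaptive spike detection; AUC over days 5/7/9/12; loss-of-signal vs DMSO.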

Test [8] can be described thus: CCTE_Shafer_MEA_dev_spike_duration_mean: CCTE's Neural Network Formation Assay for Mean Spike Duration, Shafer Lab (AID 2284051).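 Also: mean network spike duration pooled as area under curve over DIV 5 to 12 recordings; potency for a decrease in mean network spike duration versus DMSO.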 In outline:
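Spontaneous activity was recorded on days 5, 7, 9 and 12 from rat cortical cultures grown on microelectrode arrays and dosed continuously from day 0, with media and compound renewed after the DIV 5 and 9 recordings. Network-spike duration was collapsed by area under the curve.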

Test [9] is described as follows: CCTE_Shafer_MEA_dev_per_network_spike_spike_number_mean: CCTE's Neural Network Formation Assay for Mean Number of Spikes in a Network Spike, Shafer Lab (AID 2284053).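 Also: fitted as decrease in spikes per network spike relative to DMSO.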 An outline of the steps: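 Mean spike count within each network spike, taken in a 0.05 s window at its peak, was recorded on days 5, 7, 9 and 12 and integrated as trapezoidal area under the curve. Rat cortical cultures on MEA plates received continuous compound from day 0, refreshed at medium changes on DIV 5 and 9.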

Test [10] can be described thus: CCTE_Shafer_MEA_dev_LDH: CCTE's Lactate Dehydrogenase Assay for Cytotoxicity in the Neural Network Formation Assay, Shafer Lab (AID 2284068; active = hit-call score of the fitted dose curve at least 0.9, where 1 is the maximum;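 also: exposure for twelve days from plating with re-dosing on DIV 5 and 9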). In outline:
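Primary rat cortical neurons were cultured on PEI-coated MEA plates and exposed from plating through day 12, with compound renewed at medium changes on DIV 5 and 9. LDH activity was read spectrophotometrically; loss of signal versus DMSO indicates reduced viability.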

Test [11] is described as follows: CCTE_Shafer_MEA_dev_AB: CCTE's Alamar Blue Assay for Cytotoxicity in the Neural Network Formation Assay, Shafer Lab (AID 2284083; active = hit-call score of the fitted dose curve at least 0.9, where 1 is the maximum;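 also: resazurin reduction fluorescence as viability of cultured neurons; twelve days of exposure from plating with re-dosing on DIV 5 and 9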). In outline: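 Resazurin fluorescence, relative to DMSO, gauges viability after twelve days of exposure that began at plating of rat cortical neurons (1.5 x 10^5 cells/well, 48-well MEA); treatment renewed with full medium exchange on DIV 5 and 9.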

A short description of test [12]: CCTE_Shafer_MEA_dev_correlation_coefficient_mean: CCTE's Neural Network Formation Assay for Mean Correlation Coefficient, Shafer Lab (AID 2284093).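 Also: well mean pairwise spike train correlation integrated as AUC over recording days 5 to 12; potency fitted for loss of correlation relative to DMSO vehicle wells.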 In outline: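 Primary rat cortical neurons on PEI-coated 48-well MEA plates (16 electrodes/well) were exposed from plating day 0 through DIV12, with compound renewed at DIV5 and 9. Pairwise spike correlations were averaged per well; trapezoidal AUC across DIV5, 7, 9, 12.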

Test [13] in a line: IUF_NPC1b_proliferation_BrdU_72hr: Leibniz Research Institute for Environmental Medicine (IUF) 72-hour Neural Progenitor Cell Bromodeoxyuridine (BrdU) Proliferation Assay (NPC1b) (AID 2284207). In outline: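 Proliferation of primary human neural progenitor cells: 72 h compound treatment at 37C, 5% CO2, pH 7.2-7.6, in EGF/FGF-containing medium. Readout is BrdU uptake (last 16 h) by chemiluminescent ELISA, normalised to DMSO.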

The nature of test [14]: IUF_NPC1a_proliferation_area_72hr: Leibniz Research Institute for Environmental Medicine (IUF) 72-hour Neural Progenitor Cell Proliferation Area Assay (NPC1a) (AID 2284208). An outline of the steps: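 Measured in 3D suspension: each well held one primary hNPC sphere grown with EGF and FGF at pH 7.2-7.6. Compound stayed on for 72 h, then area was imaged; spheres lacking growth factors defined reduced proliferation.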

Test [15] is described as follows: IUF_NPC1_viability_72hr: Viability Assessment at 72 hours in the Leibniz Research Institute for Environmental Medicine (IUF) Neural Progenitor Cell Proliferation Assay (NPC1) (AID 2284209). An outline of the steps:
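Single spheres (0.25-0.35 mm) of human fetal cortex-derived neural progenitor cells were grown in proliferation medium with EGF and FGF at 37C and 5% CO2. They were exposed for 72 h without renewal, and viability was read by alamar blue resorufin fluorescence.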

A short description of test [16]: CCTE_Mundy_HCI_Cortical_Synap_Neur_Matur_NeuriteSpotCountPerNeuriteLength: CCTE's Synaptogenesis and Neurite Maturation Assay in rat cortical cells for Neurite Spot Count per Neurite Length, Mundy Lab (AID 2284210). An outline of the steps:
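Primary rat cortical neurons, compound exposure DIV 7–12, 288.33 h endpoint. Hoechst, anti-MAP2 and anti-synaptophysin labelling; neurite-associated puncta per neurite length scored by automated imaging relative to DMSO controls.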

A short description of test [17]: CCTE_Mundy_HCI_Cortical_NOG_NeuriteLength: CCTE's Neurite Outgrowth Assay in rat cortical cells for Neurite Length, Mundy Lab (AID 2284213). In outline:
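Neurite length was read by high-content imaging of βIII-tubulin-labelled neurites in rat primary cortical cultures. Activity was fitted relative to DMSO.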

The structures appear in SMILES notation. Where “and” joins values, the source holds several entries; their conditions need not be identical. Equal entries are not always repeated. Inconclusive results are not listed. The source holds several records for some structures; these can differ, active in one and inactive in another. Calls of active or inactive are those of the source. The calls were made as follows, unless noted: active = hit-call score of the fitted dose curve at least 0.9, where 1 is the maximum; inactive = score below 0.9.

Turning to `CN(C)CCCn1cc(C2=C(c3c[nH]c4ccccc34)C(=O)NC2=O)c2ccccc21`, the AC50 is 1.97 µM (active) [middle of 4 runs] in test [1]; 4.52 µM (active) and 2.95 µM (active) and 5 µM (active) in [2]; 4.2 µM (active) [middle of 4 runs] in test [3]; 264 nM (active) and 467 nM (active) and 1.58 µM (active) in test [6]; 3.8 µM (active) and 3.08 µM (active) and 5 µM (active) in [7]; 6.41 µM (active) and 5 µM (active) and 3.28 µM (active) in test [8]. Further, the AC50 is 1.61 µM (active) and 2.57 µM (active) and 5 µM (active) in test [9]; 7.97 µM (active) in [10]; 7.86 µM (active) [middle of 4 runs] in test [11]; 3.16 µM (active) [middle of 4 runs] in test [12]; 0.263 µM (active) in test [13]; 11.6 µM (active) in test [14]. The call in test [4], in test [5], in test [6], in test [15], in test [16] and in [17] was inactive.

The term AC50 denotes the midpoint of the concentration-response curve, whichever way the signal moves.
